ugtP null kill: kills S. aureus RN4220 lacking UgtP; S. aureus RN4220 ugtP deletion, OD600 growth, 16 h; growth inhibition, % (concentration not given with the values); 330,000 tested, 0.54% active; AID 1259309; in the data active = growth inhibition above about 68%;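 also: plate controls were untreated wells for no effect and antibiotic for full effect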
Sa RN4220 lethal: S. aureus RN4220 growth inhibition. OD600, 16 h. inhibition, % (no concentration beside the values). 330,000 tested, 0.33% active; in the data active = inhibition above about 85%;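 also: plate controls were untreated cells for no effect and reference antibiotic for full effect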
Vc quorum ag-1: induces V. cholerae light production without autoinducers; activation, % at 18.7 µM; V. cholerae BH1578 lux reporter, luminescence, 6 h; 350,000 tested, 0.16% active; AID 588436; in the data active = activation mostly above about 9.7%, no sharp cut-off
Mtb hypoxia rep: Mtb hypoxia fluorescent reporter inhibition | M. tuberculosis hypoxia-regulated fluorescent reporter, fluorescence | fluorescence inhibition, % (test concentration not listed) | 300,000 tested, 0.1% active; in the data active = fluorescence inhibition mostly above about 23%, no sharp cut-off; inactive = mostly below about 17%
CCHF vOTU inh: CCHFV vOTU protease inhibition | AID 651958 | inhibition, % at 11.5 µM | Pep-AMC fluorescence | 370,000 tested, 0.55% active; in the data active = inhibition above about 30%; also: 0% = vehicle wells with enzyme and 100% = no enzyme wells
PfHsp40 yeast: restores yeast growth despite PfHsp40 toxicity; S. cerevisiae expressing PfHsp40, growth rescue, ATP luminescence; growth rescue, % at 12.5 µM; 340,000 tested, 0.68% active; in the data active = growth rescue above about 28%, passing the limit was not always enough;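 also: yeast W303a lacking pdr1 and pdr3 grown in galactose medium; growth measured after three days at 30 °C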
Vc quorum ag-2: quorum light induction in BH1578 reporter strain; shares compounds with Vc quorum ag-1; V. cholerae BH1578 lux reporter, luminescence, 6 h; activation, % at 50 µM; 620 tested, under 10 active; AID 602243; call rule not given here
HeLa tox: cytotoxicity in HeLa cells at 24 hours | 25 tested, under 10 active | activity change, negative = cytotoxicity, % at 35 µM | shares compounds with Vc quorum ag-1 | AID 624140 | HeLa viability, CellTiter-Glo ATP luminescence;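 active = signal drop with fitted half-maximal concentration at or below twice the highest valid dose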
* = called active by the depositor; i = inactive; . = no result shown; + = active, no number. Hits are enriched below; roughly 1.7% of the tested compounds scored in any of these assays.

SMILES | ugtP null kill | Sa RN4220 lethal | Vc quorum ag-1 | Mtb hypoxia rep | CCHF vOTU inh | PfHsp40 yeast | Vc quorum ag-2 | others
CCOC(=O)CC1C(=O)NCCN1C(=O)c1cccc(C(F)(F)F)c1 (stereo not given) | 5.5 | 3.4 | 16.7* | 2.4 | -0.4 | 1.9 | 0.9
O=C1C(=O)N(Cc2ccco2)C(c2cccc(Cl)c2)/C1=C(\O)c1ccc2c(c1)OCCO2 (stereo not given) | -2.8 | 4.1 | 12.5 | 23.0 | 12.2 | 0.5 | 0.4
CCC(CCC(=O)Nc1cccc(C(=O)O)c1)C(=O)O (stereo not given) | 1.2 | -7.5 | 16.7* | 2.1 | -0.2 | -0.3 | 0.5
CCOc1ccc(CCNC(=O)COC(=O)Cc2ccc(F)cc2)cc1OCC | 13.2 | 3.3 | 14.3 | 9.4 | 12.9 | -1.1 | 2.6
CCN(CC(=O)Nc1c(F)cccc1F)C(=O)C1CC(=O)N(c2ccccc2OC)C1 (stereo not given) | -0.2 | 0.7 | 12.5 | 6.1 | -4.9 | -0.1 | -0.2
CCCCCCCCOC(=O)C(NC(=O)CCC(=O)Nc1ccc(S(N)(=O)=O)cc1)C(O)c1ccccc1 (stereo not given) | -1.8 | 4.5 | 16.7* | 8.8 | 0.7 | 1.0 | 0.1
CC(C)c1ccc(C(=O)OCC(=O)NC2CCCC2)cc1 | -0.4 | 2.3 | + | 8.3 | 3.9 | -0.4 | i
COc1ccc(CN2CC(=O)N(c3ccc(Cl)cc3)C2=S)cc1OC | -4.2 | -1.4 | i | 7.5 | 1.6 | 0.2 | .
COC(=O)Nc1ccc(S(=O)(=O)NCCCCCC(=O)O)cc1 | 4.2 | 6.0 | i | 11.1 | 13.6 | -1.1 | .
CCN(CC)c1ccc(N=Cc2ccc(N(CC)CC)cc2O)cc1 | . | . | i | . | 24.3 | -1.6 | .
Cc1[nH]nc(SCC(=O)N2CCCCC2)c1[N+](=O)[O-] | -2.4 | 4.0 | i | 12.4 | -20.3 | 1.3 | .
O=C(COc1cccc(Cl)c1)Nc1ccccc1N1CCCCC1 | -8.8 | 2.9 | 19.3 | 13.8 | 6.7 | -0.3 | 0.0
O=C(c1ccc(-n2c(SCc3cccc(F)c3)nc3ccccc3c2=O)cc1)N1CCOCC1 | -5.0 | -1.8 | i | 4.5 | -1.6 | -0.3 | .
CCN(CC)C(=O)CSc1nc(C)cc(C)c1C#N | 6.8 | 2.4 | -0.3 | 10.2 | -3.8 | -2.3 | .
CCc1ccc(C(=O)OCC(=O)NC2CCCC2)cc1 | 8.2 | 3.0 | . | 18.6 | -3.8 | -0.3 | i
Cc1cc(=O)oc2ccc(OCc3ccccc3)cc12 | -0.7 | 12.7 | . | 2.9 | -4.4 | 11.5 | i
O=C(Cc1ccccc1)NC1CCCCC1 | . | . | -0.3 | . | 9.9 | . | .
COc1ccc(-c2nnn(CC(=O)c3ccc4c(c3)OCCO4)n2)cc1OC | 2.1 | 3.7 | 5.6* | 4.2 | 1.9 | 0.3 | 0.2
COc1ccccc1CCN1CCCC(CN(C)C(=O)c2ccco2)C1 (stereo not given) | 12.0 | 1.1 | 14.3 | 6.5 | -1.1 | -0.4 | 0.2
COc1ccc(C2C3C(=O)N(C(C)(C)C)C(=O)C3[C@]3(Cc4ccccc4)C(=O)N(c4cccc(F)c4)C(=O)N23)cc1 (stereo not given in full) | 2.2 | 12.2 | . | 8.2 | . | . | .
COc1ccc(C2CC2C(C)=NOC(=O)C2CC2)cc1 (stereo not given) | 7.9 | 6.0 | . | 8.1 | . | . | .
O=C(O)c1cccc(Cn2c(Cl)c(C=NNC(=O)c3ccccc3)sc2=O)c1 | -1.3 | 4.8 | . | 16.4 | . | . | .
Cc1cc2oc(=O)cc(CN3CCC(C)CC3)c2cc1Cl | -4.9 | -0.1 | 26.2* | 12.9 | 4.5 | -1.3 | 4.0
O=C(c1cccs1)N1C[C@@H](O)[C@H](n2cc(C3CC3)nn2)C[C@@H]1c1ccccc1 | . | . | -0.5 | . | 1.7 | . | .
O=C(CSc1nc(=O)n(CCCN2CCOCC2)c2c1CCCC2)Nc1ccc(F)cc1F | -0.9 | -0.4 | -0.3 | -2.1 | -2.1 | -0.3 | .
SMILES | ugtP null kill | Sa RN4220 lethal | Vc quorum ag-1 | Mtb hypoxia rep | CCHF vOTU inh | PfHsp40 yeast | Vc quorum ag-2 | others
COC(=O)c1ccc(C2C(C(C)=O)=C(O)C(=O)N2CCO)cc1 (stereo not given) | 1.5 | 5.2 | 16.7* | -5.2 | 10.3 | 0.7 | 0.1
CCN(CCNC(=O)C1CCCN(S(=O)(=O)CC)C1)c1ccccc1 (stereo not given) | -1.5 | -12.0 | 12.5 | 5.5 | -2.8 | 0.0 | 0.2
COc1cccc(CNC(=O)C2CSC3(C)CCC(=O)N23)c1 (stereo not given) | 0.2 | -0.7 | 14.3 | 3.5 | 2.6 | -0.1 | 0.0
CS(=O)(=O)NNC(=O)c1sccc1OCc1ncc(C(F)(F)F)cc1Cl | 5.2 | 6.4 | 14.3 | 10.4 | -6.8 | 0.3 | 7.0
O=C(Nc1nnc(-c2ccc3c(c2)OCCO3)o1)C1CCCCC1 | 2.5 | 2.2 | . | 11.5 | -14.1 | 0.0 | . | HeLa tox=-13.5
CN(/N=C/c1ccc(Cl)cc1Cl)c1ncc(Cl)cc1C(F)(F)F | . | . | -0.7 | . | 1.7 | -0.8 | .
CCn1nnnc1NCc1cccc(OC)c1 | . | . | . | . | . | . | . | HeLa tox=-14.3
COC(=O)C1=C(C)N=C2SCCC(=O)N2C1c1cc(Br)ccc1OC (stereo not given) | -4.6 | -6.6 | 1.5 | 9.5 | 12.1 | -1.2 | .
CC(=NNC(=O)c1ccc(CSc2cccc3cccnc23)cc1)C1CCCCC1 | -2.0 | 4.7 | . | 11.8 | . | . | .
CCOC(=O)c1c(NC(=S)Nc2ccc(Cl)cc2)sc(C)c1C | . | . | 12.5 | . | -17.2 | 1.6 | 0.6
O=C(CCN1C(=O)C2C3C=CC(C4CC34)C2C1=O)Oc1ccc(Br)cc1 (stereo not given) | -5.4 | 2.9 | -0.3 | -5.1 | -1.1 | -1.2 | .
Cc1ccc(S(=O)(=O)N(C)c2nonc2C)cc1 | -8.1 | 7.7 | 12.5 | 7.4 | 9.3 | -0.1 | -0.1
Nc1ccc2cc3ccccc3cc2c1 | -0.6 | -2.9 | -0.4 | -5.8 | 13.2 | 0.8 | .
COC(=O)Nc1ccc(S(=O)(=O)NCCO)cc1 | 6.8 | 7.8 | 12.5 | 9.6 | 0.8 | 1.1 | 0.0
Cc1ccccc1C(=O)Nc1cccc(N)c1 | 1.4 | 0.4 | 48.1* | . | 1.6 | -0.5 | 3.0
CC1CN(C(C)CO)C(=O)c2cccc(NC(=O)Nc3ccc(C(F)(F)F)cc3)c2OC1CN(C)S(=O)(=O)c1cccs1 (stereo not given) | -20.1 | -7.1 | . | -4.3 | . | . | .
COCCCn1c(=S)[nH]c2ccc(N3CCOCC3)cc2c1=O | -2.1 | 5.5 | 12.5 | 4.4 | -12.3 | 0.8 | 0.1
C=CCNC(=S)NN=Cc1cccc([N+](=O)[O-])c1 | -0.1 | 2.1 | . | -5.9 | . | . | .
COc1ccc(CN(C)C(=O)CCN2C(=O)c3ccccc3C2=O)c(OC)c1OC | 5.1 | 4.4 | i | 2.8 | 0.2 | 0.9 | .
C=C(C)C(=O)Nc1cccc(C2=NOC3(C2)CC(C(N)=O)N(C(=O)C2CCC(=O)N2)C3)c1 (stereo not given) | -8.1 | 5.3 | . | 8.0 | . | . | .
O=C(CCl)NCC1CCCO1 (stereo not given) | -0.2 | 1.7 | -0.5 | 18.6 | -16.4 | -0.7 | .
O=C(NN=Cc1ccccn1)c1cccc(NC(=O)c2ccc(Cl)cc2)c1 | -1.8 | -3.6 | . | 0.1 | . | . | .
COc1ccc(C(=O)NC2CCSC2=O)cc1 (stereo not given) | -1.3 | 2.0 | 14.3 | 6.2 | 2.5 | -1.5 | -0.1
CCCS(=O)(=O)N1CCCC(C(=O)NCCCN(C)Cc2ccccc2)C1 (stereo not given) | -5.4 | -15.5 | 16.7* | 3.5 | 6.7 | -1.7 | -0.1
Cc1ccc(C)c(N(C(=O)Cn2nnc(-c3cccs3)n2)C(C(=O)NC2CC2)c2ccc(C)o2)c1 (stereo not given) | -4.0 | 2.1 | 828.6* | -3.2 | -9.7 | -0.4 | 2.2
CC1CCC(C(C)C)C(OC(=O)COC(=O)c2cccn2C)C1 (stereo not given) | 23.3 | 3.1 | -1.3 | . | 4.5 | -0.6 | .

From PubChem BioAssay
